Only some compounds are listed: those with a hit (about 2.4% of all), similar ones and a draw of the others.
zVAD death inh: inhibitors of zVAD-triggered necroptosis, primary screen, L929 cells. viability rescue, % at 10 µM. L929 zVAD necroptosis rescue, ATP luminescence, 24 h; with zVAD 60 µM. 220,000 compounds, 0.38% hits;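 active means activation, scaled between plate controls, above about 75%, limit read from the data; inactive means activation under that limit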
Mcl-1 Bim block: inhibitors of Bim peptide binding to Mcl-1, primary screen, biochemical, bead-based flow cytometry, multiplex. Induced myeloid leukemia cell differentiation protein Mcl-1 (Homo sapiens), Q07820. Bim peptide-Mcl-1 binding. inhibition, % at 10 µM. 190,000 compounds, 0.1% hits. AID 1009, 2008; in the data active means inhibition above about 40%
Target sequence (Q07820 whole entry, looked up): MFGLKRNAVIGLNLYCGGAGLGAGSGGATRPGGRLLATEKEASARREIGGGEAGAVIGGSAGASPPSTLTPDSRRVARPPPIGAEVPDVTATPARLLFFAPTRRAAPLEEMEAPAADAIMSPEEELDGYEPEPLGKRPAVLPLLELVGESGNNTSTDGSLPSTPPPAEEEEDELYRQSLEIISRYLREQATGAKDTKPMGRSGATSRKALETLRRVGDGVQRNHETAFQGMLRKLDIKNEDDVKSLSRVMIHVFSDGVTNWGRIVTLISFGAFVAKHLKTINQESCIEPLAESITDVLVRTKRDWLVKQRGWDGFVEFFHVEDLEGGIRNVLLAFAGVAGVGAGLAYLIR
Mcl1-Bid inh: Mcl-1/Bid binding inhibitors, primary screen, biochemical, TR-FRET, 1536-well | Induced myeloid leukemia cell differentiation protein Mcl-1 (Homo sapiens), Q07820 | inhibition, % at 21.7 µM | 220,000 compounds, 0.97% hits | TR-FRET Mcl-1/Bid-Dy647 peptide binding;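 active means compounds that cut the binding signal by more than half at the single screening dose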;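 further: His-tagged Mcl-1 with europium anti-His antibody binding Bid BH3 peptide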
MCL1-BIM inh: inhibitors of MCL1 binding to BIM-BH3, primary screen, biochemical, fluorescence polarization. AID 2057, 2009. 320,000 compounds, 0.68% hits. inhibition, % at 10.9 µM. GST-MCL1 / FITC-Bim-BH3 fluorescence polarization. Induced myeloid leukemia cell differentiation protein Mcl-1 (Homo sapiens), Q07820;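 active means inhibition above the mean inhibition of all tested compounds plus 3 SD, set per campaign, cut at about 40% in these data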;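 further: higher means more loss of mP so more displacement of Bim peptide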
Mcl1-Noxa inh: Mcl-1/Noxa binding inhibitors, primary screen, biochemical, TR-FRET, 1536-well; TR-FRET Mcl-1/Noxa peptide binding, 2 h; 220,000 compounds, 1.5% hits; inhibition, % at 21.7 µM;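 active means compounds that cut the protein-peptide binding signal by more than 50% relative to plate controls in a single-dose test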;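 further: His-tagged Mcl-1 with rhodamine Noxa BH3 peptide and terbium anti-His antibody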
TNF death inh: inhibitors of TNF-alpha triggered necroptosis, primary screen, cell-based, Jurkat FADD-/-, single concentration. Jurkat FADD-/- TNF necroptosis rescue, ATP luminescence, 24 h; 0 = TNF only, 100 = no-TNF cells. activation (protection from cell death), % at 10 µM. 220,000 compounds, 0.068% hits. AID 463075, 2010;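 active means activation, meaning protection from cell death, of at least 50% relative to plate controls; inactive means activation below 50%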;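 further: necroptosis triggered by 40 ng/mL TNF-alpha added together with compound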
Numbers stand for hits.

What do the screens show for `CCNc1ccc(Br)cc(C(=O)/C=C/c2c(Cl)cccc2Cl)c1=O`?
zVAD death inh: inactive; Mcl-1 Bim block: inactive; Mcl1-Bid inh: inactive; MCL1-BIM inh: inactive; Mcl1-Noxa inh: 102; TNF death inh: inactive

What do the screens show for `Cc1cccnc1Oc1ncccc1N`?
MCL1-BIM inh: inactive

What do the screens show for `Cc1cnc(NC(=O)C2COc3ccccc3O2)s1` (stereo not given)?
zVAD death inh: inactive; Mcl-1 Bim block: inactive; Mcl1-Bid inh: inactive; MCL1-BIM inh: inactive; Mcl1-Noxa inh: inactive; TNF death inh: 75.9

Results for Cn1c(N)c(S(=O)(=O)N2CCN(c3ccccc3Cl)CC2)c(=O)n(C)c1=O ?
MCL1-BIM inh: inactive

How did c1coc(-c2ccnc3nc(-n4cccc4)nn23)c1 do in these assays?
zVAD death inh: inactive; Mcl-1 Bim block: inactive; Mcl1-Bid inh: inactive; MCL1-BIM inh: inactive; Mcl1-Noxa inh: 62; TNF death inh: inactive

What do the screens show for `COc1cc(/C=C/C(=O)/C=C(O)/C=C/c2ccc(O)c(OC)c2)ccc1O`?
MCL1-BIM inh: inactive

What do the screens show for `CC(C)CC1NC(=O)N(CC(=O)c2ccc3c(c2)OCCO3)C1=O` (stereo not given)?
zVAD death inh: inactive; Mcl-1 Bim block: inactive; Mcl1-Bid inh: inactive; MCL1-BIM inh: inactive; Mcl1-Noxa inh: 98; TNF death inh: inactive

What do the screens show for `CC(C)(C)N=C1NN=C(c2cc3ccccc3o2)CS1`?
zVAD death inh: inactive; Mcl-1 Bim block: inactive; Mcl1-Bid inh: inactive; MCL1-BIM inh: inactive; Mcl1-Noxa inh: 71; TNF death inh: inactive

Results for COc1ccc(/C=N/NC(=O)c2ccc(CN3C(=O)c4cccc5cccc3c45)cc2)cc1O ?
zVAD death inh: inactive; Mcl-1 Bim block: inactive; Mcl1-Bid inh: inactive; MCL1-BIM inh: inactive; Mcl1-Noxa inh: 61.2; TNF death inh: inactive

How did O=C(Nc1ccnc(=O)[nH]1)c1sc2ccccc2c1Cl do in these assays?
zVAD death inh: inactive; Mcl1-Bid inh: 58.5; MCL1-BIM inh: inactive; Mcl1-Noxa inh: inactive; TNF death inh: inactive

What do the screens show for `COc1ccc(/C=N/OCC(=O)Nc2nc3ccccc3s2)cc1OC`?
zVAD death inh: inactive; Mcl-1 Bim block: inactive; Mcl1-Bid inh: inactive; MCL1-BIM inh: inactive; Mcl1-Noxa inh: inactive; TNF death inh: inactive

What do the screens show for `O=C(O)c1ccc(OCCN2CCCC2=O)cc1`?
MCL1-BIM inh: inactive

How did O=C1C(Cl)=C(Nc2ccccc2O)C(=O)N1c1ccccc1 do in these assays?
zVAD death inh: inactive; Mcl-1 Bim block: inactive; Mcl1-Bid inh: inactive; MCL1-BIM inh: inactive; Mcl1-Noxa inh: 70; TNF death inh: inactive

Results for COC(=O)c1ccccc1NC(=O)N1CSC[C@H]1C(=O)OC ?
zVAD death inh: inactive; Mcl-1 Bim block: inactive; Mcl1-Bid inh: inactive; MCL1-BIM inh: inactive; Mcl1-Noxa inh: inactive; TNF death inh: inactive

How did Cc1cc(-c2csc(N)n2)c(C)n1C do in these assays?
zVAD death inh: inactive; Mcl-1 Bim block: inactive; Mcl1-Bid inh: inactive; MCL1-BIM inh: 42; Mcl1-Noxa inh: inactive; TNF death inh: inactive

Results for CCOC(=O)C1CCN(C(=O)C2CCN(S(=O)(=O)c3cc(Cl)ccc3OCC)CC2)CC1 ?
MCL1-BIM inh: inactive

Results for CCOC(=O)c1c(-c2ccco2)csc1NC(=O)COC(=O)c1cnccn1 ?
MCL1-BIM inh: inactive

How did COc1cc(/C=C/c2nnc3c4ccccc4ncn23)cc(OC)c1OC do in these assays?
zVAD death inh: inactive; Mcl-1 Bim block: inactive; Mcl1-Bid inh: inactive; MCL1-BIM inh: inactive; Mcl1-Noxa inh: 52.3; TNF death inh: inactive

What do the screens show for `COc1ccc(CCN2CC(C(=O)NCc3ccccc3)CCC2=O)cc1` (stereo not given)?
MCL1-BIM inh: inactive

Results for Cc1ccc(C(=O)NNC(=O)CSc2nnc3c(n2)[nH]c2ccc(F)cc23)cc1 ?
zVAD death inh: inactive; Mcl-1 Bim block: inactive; Mcl1-Bid inh: 80; MCL1-BIM inh: inactive; Mcl1-Noxa inh: 53; TNF death inh: inactive

Results for Cc1ccc(CC(=O)Nc2ncc([N+](=O)[O-])s2)cc1 ?
zVAD death inh: inactive; Mcl-1 Bim block: inactive; Mcl1-Bid inh: inactive; MCL1-BIM inh: inactive; Mcl1-Noxa inh: inactive; TNF death inh: 77

What do the screens show for `Cc1ccc(C(=O)NC(C(=O)NC2CCCC2)c2ccccc2)cc1` (stereo not given)?
MCL1-BIM inh: inactive

How did O=C(Nc1cc(-c2ccccc2)[nH]n1)c1ccccc1F do in these assays?
zVAD death inh: inactive; Mcl1-Bid inh: inactive; MCL1-BIM inh: inactive; Mcl1-Noxa inh: inactive; TNF death inh: inactive

How did Cc1ccc(C(=O)NCC#N)cc1 do in these assays?
zVAD death inh: inactive; Mcl-1 Bim block: inactive; Mcl1-Bid inh: inactive; MCL1-BIM inh: inactive; Mcl1-Noxa inh: inactive; TNF death inh: inactive

How did COc1ccccc1N1C(=O)C(Cl)=C(Nc2ccccc2O)C1=O do in these assays?
zVAD death inh: inactive; Mcl-1 Bim block: inactive; Mcl1-Bid inh: inactive; Mcl1-Noxa inh: 76; TNF death inh: inactive

How did CCN1C(=O)/C(=C\c2cn(-c3ccccc3)nc2-c2cccnc2)SC1=S do in these assays?
zVAD death inh: inactive; Mcl-1 Bim block: inactive; Mcl1-Bid inh: 56; Mcl1-Noxa inh: inactive; TNF death inh: inactive

How did COc1ccc(C(=O)N2CCN(Cc3ccccc3C)CC2)cc1OC do in these assays?
zVAD death inh: inactive; Mcl-1 Bim block: inactive; Mcl1-Bid inh: 75; MCL1-BIM inh: inactive; Mcl1-Noxa inh: inactive; TNF death inh: inactive

How did CCOc1ccc(NC(=S)Nc2ccc3nsnc3c2)cc1 do in these assays?
zVAD death inh: inactive; Mcl-1 Bim block: inactive; Mcl1-Bid inh: inactive; MCL1-BIM inh: inactive; Mcl1-Noxa inh: inactive; TNF death inh: inactive

How did O=C(CSc1ccc2ccccc2c1)N1CCN(c2ccc(O)cc2)CC1 do in these assays?
zVAD death inh: inactive; Mcl1-Bid inh: inactive; MCL1-BIM inh: inactive; Mcl1-Noxa inh: 60; TNF death inh: inactive

How did O=C(CCCCCNC(=O)N1CCn2c1nc1ccccc12)N[C@H](Cc1ccccc1)C(=O)O do in these assays?
MCL1-BIM inh: inactive

What do the screens show for `CC1(C)CC(=O)C2=C(C1)OC(N)=C(C#N)C2c1ccccc1` (stereo not given)?
zVAD death inh: inactive; Mcl-1 Bim block: inactive; Mcl1-Bid inh: inactive; MCL1-BIM inh: inactive; Mcl1-Noxa inh: inactive; TNF death inh: inactive
